# Screening results: PubChem, National Center for Advancing Translational Sciences (NCATS)
# The full list was thinned out, with hits kept by preference.
# Cycloheximide cs = affects cycloheximide protein synthesis inhibition readout, counter-screen; cell reporter, cycloheximide protein synthesis inhibition counterscreen; max response, %; hit rate 12% among 300,000; AID 2314; in the data active = max response mostly above about 13%, no sharp cut-off; inactive = mostly below about 14%; also: read at 38.3 µM for the half of the compounds with a filed dose; 0% is about no effect
# Shiga toxin inh = blocks Shiga toxin action in Vero cells. hit rate 9.2% among 290,000. AID 2315. Vero cells, Shiga toxin protein synthesis inhibition reporter. inhibition, % at 38.7 µM; in the data active = inhibition mostly above about 28%, no sharp cut-off; inactive = mostly below about 43%; also: 0% is about no effect
# Tb PYK inh = inhibitors of Trypanosoma brucei pyruvate kinase; hit rate 0.12% among 410,000; TbPYK enzyme, Kinase-Glo Plus ATP luminescence, 45 min; Potency, µM (titrated, usually from 76.8 µM), for inactives: top-dose activity, negative = inhibition, hits mostly inhibitors; Q57TT1; also: potency is read from the fitted curve at half-maximal effect; % is scaled to controls: 0 for no effect and ±100 for the full control effect; nearly all actives have a fitted effect of over 50% in size
#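 Quantitative HTS: titrated library compounds versus trypanosomal pyruvate kinase in TEA buffer (pH 7.2) containing KCl, MgCl2, BSA and Tween-20. Reactions were initiated with ADP, 130 uM final. Kinase-Glo Plus luminescence was read after 45 min at RT.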
# LmPK inhibitor = inhibitors of Leishmania mexicana pyruvate kinase | Q27686 | purified LmPK, Kinase-Glo ATP luminescence, 1 h | Potency, µM (series often up to 57.5 µM), for inactives: at the highest dose activity change, negative = inhibition, actives largely listed as inhibitors | hit rate 0.37% among 290,000; also: potency is read from the fitted curve at half-maximal effect; % is scaled to controls: 0 for no effect and ±100 for the full control effect
# Target sequence (Q27686 whole entry, looked up): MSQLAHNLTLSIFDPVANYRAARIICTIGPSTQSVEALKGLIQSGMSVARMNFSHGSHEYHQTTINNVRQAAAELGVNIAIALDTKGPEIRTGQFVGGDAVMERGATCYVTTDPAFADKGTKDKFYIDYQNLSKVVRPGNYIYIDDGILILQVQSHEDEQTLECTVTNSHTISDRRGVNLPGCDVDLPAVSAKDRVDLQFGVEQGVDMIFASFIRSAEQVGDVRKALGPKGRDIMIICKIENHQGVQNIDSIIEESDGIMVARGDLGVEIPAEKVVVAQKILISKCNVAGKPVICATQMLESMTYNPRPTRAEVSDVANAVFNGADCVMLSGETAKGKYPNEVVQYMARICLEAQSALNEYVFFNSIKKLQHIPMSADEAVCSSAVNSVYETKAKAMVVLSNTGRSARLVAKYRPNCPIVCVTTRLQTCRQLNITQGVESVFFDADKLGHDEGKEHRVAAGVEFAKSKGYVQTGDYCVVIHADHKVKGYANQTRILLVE
#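 Purified LmPK (0.1 nM) converted ADP (0.1 mM) to ATP with PEP (0.5 mM) in imidazole buffer pH 7.2 with KCl and MgCl2, 1 h at room temperature. ATP was read by Kinase-Glo luminescence; data normalized to uninhibited and no-enzyme controls.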
# Sm TGR inh = blocks Schistosoma mansoni thioredoxin glutathione reductase; Q962Y6; purified TGR, DTNB reduction, TNB absorbance 405 nm; Potency, µM (highest dose often 114 µM), inactives show at the top dose activity change, negative = inhibition, actives largely listed as inhibitors; hit rate 3% among 360,000; also: potency is read from the fitted curve at half-maximal effect; % is scaled to controls: 0 for no effect and ±100 for the full control effect; nearly all actives have a fitted effect of over 60% in size
#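 TGR 20 nM + NADPH 100 uM (dispensed conc.), cpd preinc 15 min RT; start with NADPH (500 uM addition) then DTNB (15 mM addition). Kinetic TNB absorbance, 405 nm filter. Four-parameter Hill fit across titration.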
# Giardia FBPA inh = Giardia lamblia aldolase inhibition; A8B2U2; purified Giardia FBPA; Potency, µM (top dose mostly 59.6 µM), for the others: top-dose activity, negative = inhibition, most hits filed as inhibitors; hit rate 0.71% among 290,000; also: potency is read from the fitted curve at half-maximal effect; % is scaled to controls: 0 for no effect and ±100 for the full control effect; nearly all actives have a fitted effect of over 55% in size
#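 Giardia FBPA (40 nM reagent) was preincubated 10 min at RT with compound (up to 57.5 uM final), then substrate plus GAPDH/TPI/NAD/arsenate coupling system with diaphorase/resazurin was added; resorufin fluorescence (525/598 nm) was read after 20 min.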
# Starred values were filed as active, the others as inactive; ? = inconclusive; / = not tested or not shown; [ ] = remark or other dose. Unless noted, calls follow the shape of the dose curve; as a rule, active = well fitted curve in the direction sought with a large enough effect; inconclusive = small, poorly fitted or top-dose-only effect, or another doubt; inactive = no such curve, though single readings can be large; an effect the other way counts as inactive or inconclusive.
SMILES,Cycloheximide cs,Shiga toxin inh,Tb PYK inh,LmPK inhibitor,Sm TGR inh,Giardia FBPA inh
COc1ccc(CCc2nc(-c3ccc(-n4cccc4)cc3)no2)cc1,-3,-8,-4%,13%,0%,4%
COc1cc(/C=N/Nc2ccccn2)ccc1OCC(C)C,34*,62*,-6%,-5%,0%,1%
CCOC(=O)CNc1c(-c2ccc(OC)cc2)nc2ccc(Cl)cn12,20*,36*,2%,1%,-20%,?
COc1cc(/C=N/O)ccc1OCc1ccc(Cl)cc1,37*,70,/,-3%,/,?
CCOc1ccc(OCc2ccc(C(=O)NCc3ccncc3)o2)cc1,17*,26,-1%,-11%,-1%,5%
O=C(Nc1ccccc1)Nc1sccc1-c1nc2ccccc2s1,17,63*,0%,3%,-10%,-25%
COCn1c2ccccc2c2nnc(C(C)=O)nc21,/,/,/,/,/,0%[12.9 µM]
COc1cc(/C=N/O)ccc1OCc1ccc(C(=O)O)cc1,54*,21,4%,?,4%,12%
COc1cccc(NC(=O)C2C3C=CC(O3)C2C(=O)NCc2cccnc2)c1 (configuration not stated),4,-10,0%,5%,50µM*,10%
Cc1ccc(-c2cc(-c3ccc(F)cc3)n[nH]2)c(O)c1,51*,101*,1%,-1%,4%,0%
O=C(O)Cn1c2ccccc2c2ccccc21,-2,-12,-5%,7%,9%,5%
COC(=O)c1ccc2c(c1)C(=O)/C(=C/c1ccc(O)cc1)O2,20,65*,-4%,11%,-1%,18%
Cc1ccc2nc(/C(C#N)=C\c3ccc(N4CCOCC4)o3)[nH]c2c1,46*,47*,-8%,-10%,?,-1%
CC(C)CCC(CC(C)O)c1n[nH]c(=S)n1-c1ccccc1 (configuration not stated),9,-9,4.5µM*,10µM*,6%,-10%
Cc1ccc(-n2ncc3c(NNC(=O)c4ccco4)ncnc32)cc1C,25*,56*,-5%,-5%,-4%,/
COCCNC(=O)c1ccc(S(=O)(=O)N2CCCc3ccccc32)cc1,29*,74*,0%,-2%,-6%,-2%
CCCS(=O)(=O)NC(=O)C1(C)CCN(C(=O)c2ccccc2OC)C1 (configuration not stated),/,/,-11%,/,/,/
COc1cccc2sc(NC(=O)c3ccc(Br)s3)nc12,32*,72,4%,2%,1%,0%
N#C/C(=N\Nc1cccc(C(F)(F)F)c1)C(=O)c1ccsc1,68*,94*,3%,-1%,7%,-9%
O=[N+]([O-])c1ccc(O)c(-c2nn[nH]n2)c1,37*,53*,?,-13%,38%,?
COc1ccccc1C(=O)N1CCc2ccccc21,2,-1,3%,-2%,?,-23%
O=C(Nc1nc(-c2ccco2)c(-c2ccco2)s1)c1c(F)cccc1Cl,/,/,-4%,/,22µM*,/
CC1=C(C)/C(=N\OC(=O)/C=C/c2ccccc2)C=CC1=O,24,-10,?,-1%,-15%,/
Cc1ccc(S(=O)(=O)c2nc(-c3ccccc3)oc2NCCN2CCOCC2)cc1,-2,-6,-11%,0%,45µM*,-7%
Cc1cc2cc(CNC(=O)c3ccc(Br)o3)ccc2[nH]1,-6,-10,-5%,4%,40µM*,-16%
SMILES,Cycloheximide cs,Shiga toxin inh,Tb PYK inh,LmPK inhibitor,Sm TGR inh,Giardia FBPA inh
CCCC(=O)N1CCN(c2nc3ccc(CC)cc3s2)CC1,36*,134*,0%,-7%,-11%,/
CCOC(=O)c1ccc(NC(=O)c2cnc(N3CCCC3)nc2C)cc1,/,/,4%,/,7%,/
CCC(CC)C(=O)OCC(=O)C1(O)CCC2C3CCC4=CC(=O)CCC4(C)C3C(O)CC21C (configuration not stated),/,/,-6%,/,/,/
NC(=O)COc1ccccc1C1=NO[C@@](CC(=O)O)(C(=O)Nc2ccc3c(c2)OCCO3)C1,19*,31,-8%,0%,18µM*,-17%
CC1(C)CC(=O)C2=C(C1)Nc1ccccc1N=C2,50*,85*,/,-22%,-28%,?
O=C(Nc1ccc(N2CCCCC2)cc1)C(Cl)c1ccccc1 (configuration not stated),46*,84,-5%,-10%,/,-10%
Cc1c(C(=O)N2CCN(S(C)(=O)=O)CC2)oc2ccccc12,9.2*,17,-2%,3%,6%,-4%
O=C1c2ccccc2C(=O)N1c1ccccc1,/,/,0%,/,/,/
O=C(Nc1ccc(N2CCOCC2)c(Cl)c1)C1CCCCC1,52*,129,5%,3%,4%,13%
CC(C)C[C@H](NC(=O)CNC(=O)c1cc(Cl)ccc1Cl)B(O)O,/,/,1%,/,/,/
Cc1nn(CC(=O)Nc2ccccc2F)c(=O)c2c(C)n(-c3ccc(Cl)cc3)nc12,/,/,3%,/,0%,/
Cc1cccc(OCc2nnc(-c3ccc(F)cc3)o2)c1,/,/,-3%,/,-14%,/
CCCCCCN(C(=O)CCCCCN1C(=O)NC(C2CC2)C(C(=O)OCc2ccccc2)=C1C)C(C(=O)NCCCC)c1ccc(OCC(=O)OC)c(C(=O)OC)c1 (configuration not stated),/,/,/,/,/,-1%
O=C(O)[C@H]1C[C@@H](CP(=O)(O)O)CCN1,4,-8,5%,/,/,12%
O=C(Nc1ccc(F)cc1)c1oc2ccccc2c1NC(=O)C1CCCCC1,/,/,-9%,/,0%,/
COCCn1c(SCC(=O)N2CCCC2)nnc1-c1ccco1,-6,-3,4%,-2%,-5%,-6%
C=CCOC(=O)N[C@H](c1ccco1)C(C(C)=O)C(C)=O,/,/,/,/,/,-2%
COc1ccc(C(=O)Nc2nnc(S(=O)(=O)N(C)c3ccc(C)cc3)s2)cc1,/,/,-2%,/,-7%,/
CC(C)NC(=O)c1ccc(-n2c(=S)[nH]c3ccccc3c2=O)cc1,-2,2,/,0%,-13%,-5%
CCOC1=NN(c2ccccc2)C(=O)/C1=C\N(C)C,-2,43,-2%,-2%,5%,6%
CCN(CC)c1ccc(/C=N/NC(=O)Cc2cccs2)cc1,33*,31,3%,2%,1%,-10%
Nc1ccccc1C(=O)NC(=O)Nc1ccc(Oc2ncc(Br)cn2)c(Cl)c1,/,/,1%,/,/,/
Cc1ccccc1OCC(=O)Nc1nnc(C2CCCCC2)s1,-1,24,-2%,0%,5%,2%
O=C(Nc1cccc(OC(F)(F)F)c1)[C@@H]1O[C@H](CO)[C@H](O)[C@H](O)[C@H]1O,/,/,6%,/,/,/
Cc1cc(NC(=O)COC(=O)c2ccc(Cl)cc2)no1,/,/,0%,/,/,/
